We go through 42 sequences from publication PMC7819943, “Rice protein-binding microarrays: a tool to detect cis-acting elements near promoter regions in rice”.

Whole data set: some 68,000 sequences, median “fluorescence intensity (a.u.)” near 9,100, cut for the highest 2% near 16,000. The sample holds the highest values, similar sequences and a random draw of the others, so the mix is not that of the screen.

Chain of OsWRKY34 (Q0JBA9 entry or part of it): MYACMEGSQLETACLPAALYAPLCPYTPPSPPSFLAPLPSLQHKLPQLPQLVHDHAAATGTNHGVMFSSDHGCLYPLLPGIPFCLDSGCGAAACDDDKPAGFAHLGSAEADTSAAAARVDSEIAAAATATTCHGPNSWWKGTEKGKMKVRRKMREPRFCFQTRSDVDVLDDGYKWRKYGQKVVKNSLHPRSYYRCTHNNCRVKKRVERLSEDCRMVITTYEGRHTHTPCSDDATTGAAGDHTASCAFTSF

In the assay the target is OsWRKY34 (Oryza sativa, UniProt Q0JBA9 1-250). Put plainly: protein-binding microarray (RPBM); PBS, 2% BSA, 51.3 ng/ul salmon testes DNA, 50 uM zinc acetate, 200 nM TF, 25 C, 1 h; high values mean tight binding. Conditions: protein: recombinant; tags: N-terminal polyhistidine and DsRed monomer fusion (pET32a); label: CyDye5-dUTP incorporated in the synthesized complementary strand; 3' TTTTT single-stranded linker to array surface; dsDNA, one strand shown. An outline of the steps:
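The binding signal for each feature is its fluorescence intensity in arbitrary units. An Axon 4000B scanner was used to read a custom Agilent array that had been made double-stranded with Cy5-dUTP primer extension, blocked with 2% BSA, incubated at 25 °C for 1 h with 200 nM protein in PBS, 2% BSA, salmon testes DNA and 50 µM zinc acetate, and washed. The protein was an N-terminal polyhistidine–DsRed transcription factor fusion from E. coli BL21-CodonPlus, purified on Ni–NTA.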
In the case of “CTGCCGCTCTGGTTCTCCAACTCTGCATACATATACCTCTCGGAGTCACCTAGTGCAG”, the binding signal was 12000 fluorescence intensity (a.u.).

With “TTTTAGCACATGTTGACCGTTCGTCTTATTCAAAAAATTTCGGAGTCACCTAGTGCAG”, the binding signal was 9160 fluorescence intensity (a.u.).

As to “TGTCTTTATTAAGTGCAAATGTATTTGGATTCCAACCCTTCGGAGTCACCTAGTGCAG”, the binding signal was 8180 fluorescence intensity (a.u.).

As for “ATCCTCTTGTTTCGTACAGGTCACTTAAATAGTTATAAAACGGAGTCACCTAGTGCAG”, the binding signal is 8300 fluorescence intensity (a.u.).

For “TTTTTGGTGGGGTAGAGTTGTATTTGGTTTGAGGCCAATTCGGAGTCACCTAGTGCAG”, the binding signal is 9480 fluorescence intensity (a.u.).

Consider “TCTCCGTTGTAATATGTTCTTTGTCCTCGATGTGTTTCCGCGGAGTCACCTAGTGCAG”, for which the binding signal is 11400 fluorescence intensity (a.u.).

With “TGGGTGGGTGCGGCGTGGAGTGACGTGGCGGCGGGTGTGGCGGAGTCACCTAGTGCAG”, the binding signal is 8590 fluorescence intensity (a.u.).

For the sequence “GGCAAACAATGCTCTCAGCCTCGCTTAGCTTTCACTCCACCGGAGTCACCTAGTGCAG”, the binding signal was 8030 fluorescence intensity (a.u.).

With “TCTGGGTATCCTCTGTTATGTCATCTTCACCTCCATTTGGCGGAGTCACCTAGTGCAG”, the binding signal was 8690 fluorescence intensity (a.u.).

As to “GTTGTGGGTTTTCGTATTTAATGTTTGACTGTCTATTTTACGGAGTCACCTAGTGCAG”, the binding signal was 17300 fluorescence intensity (a.u.).

As to “GCGGTGGTGGACAGTCCCAGACTGACTTGTGGTGGGGACTCGGAGTCACCTAGTGCAG”, the binding signal is 9560 fluorescence intensity (a.u.).

For “GTGGTGGTGGTGTGTGAGCTCGGGGCTTGGGGTTTTGCGGCGGAGTCACCTAGTGCAG”, the binding signal is 13300 fluorescence intensity (a.u.).

Consider “GTTCTGACTGTTGTGTTGTGGGTGTTTGGTTTATGAGCAGCGGAGTCACCTAGTGCAG”, for which the binding signal was 8430 fluorescence intensity (a.u.).

Consider “GGCCGGTAGGGGTAGAACGGTCATTTCGTGCGCGGGGAGGCGGAGTCACCTAGTGCAG”, for which the binding signal is 9810 fluorescence intensity (a.u.).

Take “TTTTTTTGTGTTTTGCAATTTTATGTTTTGCACTTATTTTCGGAGTCACCTAGTGCAG”: the binding signal was 8070 fluorescence intensity (a.u.).

For the sequence “CATTTCTTATTTTGTTTTTGGGCTTTGATGTTTGGTTTCTCGGAGTCACCTAGTGCAG”, the binding signal was 8740 fluorescence intensity (a.u.).

As to “TCGGTACTCTTGCTGAAGCAATCCTTTCTTCCTTGCCTAACGGAGTCACCTAGTGCAG”, the binding signal is 9140 fluorescence intensity (a.u.).

Turning to “TCTTTTGAGCACCCCACTGGCCATGGTCTTTTATCGTCCCCGGAGTCACCTAGTGCAG”, the binding signal was 8490 fluorescence intensity (a.u.).

“AAATTTGTATAGACGTTTGCTTTTAACTTAGTCCTAAATTCGGAGTCACCTAGTGCAG”: the binding signal was 9130 fluorescence intensity (a.u.).

As for “CTGAACTCTCTCTCGCTCTCCGGCTCTCTGTATTCCTTCACGGAGTCACCTAGTGCAG”, the binding signal was 19800 fluorescence intensity (a.u.).

Turning to “ATAACCAACATATTTAGCCTACAATTAAATATTTACTATACGGAGTCACCTAGTGCAG”, the binding signal was 8390 fluorescence intensity (a.u.).

Regarding “AATGTTTGACACCGTTGACTTTTTAGTACGTGTTTGTCCACGGAGTCACCTAGTGCAG”, the binding signal is 30200 fluorescence intensity (a.u.).

With “TCCACGTTGACCACATCGCGTCACACCGTCCACGACTTTTCGGAGTCACCTAGTGCAG”, the binding signal is 12700 fluorescence intensity (a.u.).

Turning to “GGTGATCTTTGTATTCTTTTTCTGCAGCGAACATATAGCTCGGAGTCACCTAGTGCAG”, the binding signal was 16300 fluorescence intensity (a.u.).

Turning to “GCCGTATCTTCTGCGTTGACCAGATCCTTCACTGTCACGCCGGAGTCACCTAGTGCAG”, the binding signal was 19200 fluorescence intensity (a.u.).

Turning to “TTTCGATTGATTTTGCCTCCTGAAGCGTTGTCTAGCTTTTCGGAGTCACCTAGTGCAG”, the binding signal was 8180 fluorescence intensity (a.u.).

Take “GTGGTGTAGTGGGAGCGGCCGAGATGGGGCGTCGACGGGGCGGAGTCACCTAGTGCAG”: the binding signal is 8770 fluorescence intensity (a.u.).

For “CAGTTAGGGGTGGGCATTCGGTCAGACCGAAAAATTCGGTCGGAGTCACCTAGTGCAG”, the binding signal is 15500 fluorescence intensity (a.u.).

As to “GCGGGCGGAGGAGCTCGGGCGTGGGCGGGGAGGGCGGATCCGGAGTCACCTAGTGCAG”, the binding signal is 20800 fluorescence intensity (a.u.).

As for “GCAATCCGTGTAATTAATTATTTTTTCGTTTATACTCTCTCGGAGTCACCTAGTGCAG”, the binding signal is 10200 fluorescence intensity (a.u.).

“ACCTCGGAAAGTACGGGGTTCTCGTCGGCTGGGTGGGTGTCGGAGTCACCTAGTGCAG”: the binding signal was 11500 fluorescence intensity (a.u.).

“GAGCTTGGGGTTGTGTATGGTGGTGGTGGTGTGGTAGCTACGGAGTCACCTAGTGCAG”: the binding signal was 33200 fluorescence intensity (a.u.).

Regarding “TTAACCTCTCTCTTAATTTCAGTTTGTTTGTTCGTTCGTTCGGAGTCACCTAGTGCAG”, the binding signal is 9010 fluorescence intensity (a.u.).

For “TTGCTCGTATTTTCTCCCCAAAGTCATCAACTTTGATGCTCGGAGTCACCTAGTGCAG”, the binding signal was 19000 fluorescence intensity (a.u.).

As for “CTCCGGTGGGTCGGGTCTGGGCGGGGTGCGCGTGGGGATGCGGAGTCACCTAGTGCAG”, the binding signal is 18200 fluorescence intensity (a.u.).

“GATTCATCGATCTTTTACGAGTACTATTTTTGTGATTATTCGGAGTCACCTAGTGCAG”: the binding signal was 11300 fluorescence intensity (a.u.).

In the case of “TCTTGTGTACGTTGTGTGTTGTCATTGTGTGTCTGTCTTACGGAGTCACCTAGTGCAG”, the binding signal was 17200 fluorescence intensity (a.u.).

For “ACAGCGACCTTTTGCTGCAAAGCTTTGTTGGGTTTGGGCTCGGAGTCACCTAGTGCAG”, the binding signal is 8470 fluorescence intensity (a.u.).

As for “ATCTACTACTATTCTACTCTACTCGCAAGTCTCACAAACACGGAGTCACCTAGTGCAG”, the binding signal is 8740 fluorescence intensity (a.u.).

As to “TTTTTCTTGTGCTCTATCCATCCATGCCATGCCATTCATCCGGAGTCACCTAGTGCAG”, the binding signal was 10200 fluorescence intensity (a.u.).

On to “GAGCATCACAAGTCGCGACCTCACAGGGAGGGGCGGCGGCCGGAGTCACCTAGTGCAG”, for which the binding signal was 9060 fluorescence intensity (a.u.).

Take “TCAGTCGCTTCCTCTCTTTATTATCACAGATTCACAGTCCCGGAGTCACCTAGTGCAG”: the binding signal was 8370 fluorescence intensity (a.u.).
